# Assay results: PubChem BioAssay AID687016 (The Scripps Research Institute Molecular Screening Center, 2013)
# In all, about 370,000 compounds went through this assay and about 2,800 (0.76%) were called active. The sample as a whole holds a higher share of actives than the screen did. Unmarked numbers belong to inactive results. Cut-off read from the data, not from the text of the source: active = inhibition above about 21%; inactive = the rest.
# Target: E3 ubiquitin-protein ligase UHRF1 (Homo sapiens) (UniProt Q96T88)
# Assay: blockers of UHRF1 binding to methyl-oligo – biochemical, TR-FRET, human UHRF1, single concentration, counter-screen for MBD2 inhibitor project, primary screen (AID 687016);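 note: UHRF1 SRA domain binding a hemimethylated CpG hairpin DNA probe; 0% = median of test compound wells and 100% = reference inhibitor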
# Conditions: UHRF1 binding to methylated oligo, at 4.4 µM, stronger effect = higher value
# Sequence of E3 ubiquitin-protein ligase UHRF1 (Homo sapiens) (Q96T88 whole entry, looked up, the tested form may be a part): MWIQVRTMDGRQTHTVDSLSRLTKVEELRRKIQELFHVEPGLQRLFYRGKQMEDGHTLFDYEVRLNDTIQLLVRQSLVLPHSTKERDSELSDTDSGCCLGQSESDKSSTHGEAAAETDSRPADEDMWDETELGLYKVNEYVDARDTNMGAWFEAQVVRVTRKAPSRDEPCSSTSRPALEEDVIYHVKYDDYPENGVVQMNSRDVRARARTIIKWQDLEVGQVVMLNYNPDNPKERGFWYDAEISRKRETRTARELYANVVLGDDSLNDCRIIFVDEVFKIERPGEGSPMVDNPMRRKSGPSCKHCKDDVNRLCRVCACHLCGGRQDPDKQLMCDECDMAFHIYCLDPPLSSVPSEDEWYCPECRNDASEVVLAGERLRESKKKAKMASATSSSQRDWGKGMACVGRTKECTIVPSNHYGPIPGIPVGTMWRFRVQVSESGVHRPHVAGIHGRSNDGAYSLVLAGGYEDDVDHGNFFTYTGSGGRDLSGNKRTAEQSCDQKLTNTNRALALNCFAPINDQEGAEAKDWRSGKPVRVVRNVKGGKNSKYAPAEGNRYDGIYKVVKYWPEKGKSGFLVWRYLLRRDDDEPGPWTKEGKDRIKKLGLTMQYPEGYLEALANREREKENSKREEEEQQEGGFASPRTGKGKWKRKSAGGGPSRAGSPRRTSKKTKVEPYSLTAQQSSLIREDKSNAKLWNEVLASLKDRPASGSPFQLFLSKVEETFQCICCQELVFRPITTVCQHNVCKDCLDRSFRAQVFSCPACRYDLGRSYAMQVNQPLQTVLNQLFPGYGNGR
row,Structure (SMILES),inhibition
1,COc1ccc(N2CCN(C(=O)c3cccs3)CC2)cc1,-7.02%
2,CCOc1cc(N2CCOCC2)c(OCC)cc1NC(=O)C1=NN(c2cccc(C)c2)C(=O)CC1,0.92%
3,O=C(Nc1ccccc1)N1CCN(Cc2nc3ccccc3c(=O)[nH]2)CC1,0.95%
4,Cc1ccc(Cn2nnc3c(=O)n(CC(=O)N4CCCCC4)cnc32)cc1,0.43%
5,CCn1c(=O)n2n(c1=O)[C@@]1(C=C3CCCC[C@H]32)N=C(NC(=O)c2ccccc2)N(Cc2ccccc2)[C@H]1Cc1ccccc1,1.35%
6,COc1ccc(OCC(=O)Nc2cc(C)c(Cl)cc2OC)c([N+](=O)[O-])c1,-2.47%
7,COc1ccc(C)c(Cn2c(-c3nonc3N)nc3ccccc32)c1,-5.53%
8,CC1CN(CCOc2ccccc2[N+](=O)[O-])CC(C)O1 (stereo not drawn),0.96%
9,COC(=O)c1cc(S(=O)(=O)N2CCN(c3ccccc3C)CC2)cn1C,-0.14%
10,Cc1ccccc1CN1CCCCC(NC(=O)Nc2ccccc2F)C1=O (stereo not drawn),-1.71%
11,O=C(c1ccc(C(F)(F)F)cc1)C1CCCN(C(=O)c2csnn2)C1 (stereo not drawn),0.31%
12,CCN(CC)CCOc1ccc2c(c1)C(=NNC(=O)c1ccccn1)c1cc(OCCN(CC)CC)ccc1-2,105% (active)
13,CC(C)(C)C(=O)Nc1ccc(-c2cn3cccnc3n2)cc1,-3.25%
14,O=C(NC1CCCCN(Cc2ccc(Cl)cc2)C1=O)c1ccc(Br)cc1 (stereo not drawn),-3.02%
15,COC[C@@H]1CCCN1c1ccc2c(c1)O[C@H](C)CCN(C1CC1)S2(=O)=O,-3.33%
16,CCCC1CCC2(CCCN2CCOC(=O)NCc2ccccc2)CC1 (stereo not drawn),0.86%
17,O=C(CSc1nnc(-c2ccccn2)n1-c1ccccc1)Nc1ccc2cn[nH]c2c1,-1.24%
18,CC(C)(C)NC(=O)C(c1cccnc1)N(C(=O)c1cnco1)c1ccc(C(C)(C)C)cc1 (stereo not drawn),-2.85%
19,Cc1cc(C)c2nc(-c3ccco3)cc(C(=O)O)c2c1,73.6% (active)
20,Cc1ccc(S(=O)(=O)N2CCN(C(=O)CCC(=O)NC3CCCc4ccccc43)CC2)cc1 (stereo not drawn),-0.03%
21,O=C(NCc1ccc(Cl)cc1)C1CCCN(c2nc3ccccc3o2)C1 (stereo not drawn),2.81%

row,Structure (SMILES),inhibition
1,CCOC(=O)c1sc2nc(C)nc(SCC(N)=O)c2c1C,-1.2%
2,O=C(CSc1nnc(COc2ccccc2)n1-c1ccc(Cl)cc1)Nc1ccc2c(c1)OCO2,1.16%
3,COc1ccc(-c2[nH][nH]c(=O)c2NC(=O)c2ccc([N+](=O)[O-])cc2)cc1,-5.21%
4,CCOc1ccc(Oc2c(Cl)cnn(-c3ccc(C)cc3)c2=O)cc1,0.41%
5,CC(=O)c1cc(-c2ccc3ccccc3c2)c(=O)n2c1CCC2,-1.09%
6,N#Cc1ccccc1OC[C@@H](O)CN1CCC(C(O)(c2ccccc2)c2ccccc2)CC1,-2.62%
7,O=C(/C=C/[C@H]1O[C@@H](n2cnc3c(NC(=O)c4ccccc4)ncnc32)[C@H](O)[C@@H]1O)NCc1ccccc1,23% (active)
8,O=C(CN1CCN(c2ccc(O)cc2)CC1)Nc1ccc(-c2ccccc2)cc1,-0.69%
9,COC(=O)C1CN(Cc2cn(Cc3ccc(F)cc3)nn2)CCS(=O)(=O)N1Cc1ccc(Cl)cc1 (stereo not drawn),2.82%
10,CCCCCCCCOC1OC(CO)C(O)C(O)C1NC(C)=O (stereo not drawn),0.97%
11,Fc1cccc(Cc2c(-c3cccc(Cl)c3)nc3ccc(Br)cn23)c1,1.63%
12,CCCC[C@H](C(=O)N(CC)c1ccccc1)[C@@H](O)c1ccc2ccccc2c1,-2.02%
13,CCOc1ccc(-n2c(SCC(=O)Nc3cc(C)c(NC(=O)c4ccccc4)cc3OC)nnc2-c2cccs2)cc1,-0.28%
14,Cc1cc(NC(=O)COC(=O)COc2ccc(Cl)cc2C)c([N+](=O)[O-])cc1C,23% (active)
15,COc1cccc(CNC(=O)CNS(=O)(=O)c2ccc3nc(C)sc3c2)c1OC,-1.45%
16,Cc1ccccc1NC(=O)CN1C(=O)N/C(=C\c2cccn2-c2cccc(C(=O)O)c2)C1=O,74.8% (active)
17,O=C(CN1CCCCC1)Nc1ccccc1Cl,45.6% (active)
18,CCC(=O)c1c(CC)c2n3c1=CC[C@H]3CC(Br)C=2 (stereo partly drawn),1.95%
19,CCN(C(=O)[C@@H](C1CC1)[C@@H](O)c1ccc2ccccc2c1)c1ccccc1,-2.68%
20,COC(=O)[C@]12C[C@H](CC(=O)NCC34CC5CC(CC(C5)C3)C4)C(=O)N(Cc3ccc(Cl)cc3Cl)C1=C[C@H](COCc1ccccc1)O[C@@H]2C,-0.14%
21,O=C(CSc1nnc(COc2ccccc2)n1Cc1ccco1)c1ccc2ccccc2c1,-1.9%

row,Structure (SMILES),inhibition
1,COc1ccc(CCNC(=O)CN(c2ccccc2)S(=O)(=O)c2ccccc2)cc1,1.05%
2,COc1ccc(CCNc2nc(C)cc(C)n2)cc1OC,-1.42%
3,CC(=O)c1cccc(-c2cnc3c(NC=O)cc(-c4ccc(N5CCN(C)CC5)cc4)cn23)c1,-0.16%
4,O=C(COC(=O)Cc1ccc([N+](=O)[O-])cc1)NC1CCCCCC1,45.9% (active)
5,COc1ccc(-n2c(SCC(=O)Nc3ccccc3-c3ccccc3)nnc2-c2cccnc2)cc1,1.25%
6,CCOC(=O)[C@]12CCCCC/C=C\1N(Cc1ccc(OC)cc1)C(=O)[C@H]2CC(=O)NCCCN1CCCC1=O,-0.93%
7,Cc1nn2c3ccccc3nc2n(C)c1=O,64.7% (active)
8,Cc1ccc(-n2c(SCC(=O)Nc3cccc4ccccc34)nnc2-c2ccco2)cc1,-0.24%
9,Cc1ccc(CN2CCCCC(NC(=O)C3CCCCC3)C2=O)cc1 (stereo not drawn),-1.14%
10,CCN(Cc1ccccc1)C(=O)CSc1nc(C)cc2c1C(=O)OC2,26% (active)
11,COc1ccc(Cn2c(=O)oc3ccccc32)cc1,-0.71%
12,CCC(C)[C@@H](C(=O)OC)N(CCc1cn(Cc2ccccc2)nn1)S(=O)(=O)c1ccccc1Br (stereo partly drawn),-0.53%
13,COC(=O)CN1C(=O)N/C(=C/c2ccc(OC)c(C)c2OC)C1=O,-4.91%
14,CC(=O)c1ccc(OCC(=O)N(C)C2CCS(=O)(=O)C2)cc1 (stereo not drawn),1.81%
15,CCCCC(=O)Nc1ccc(C(=O)NCCCn2ccnc2)cc1,-2.85%
16,Cc1ccc(NC(=O)Cc2cccc(F)c2)c(S(=O)(=O)N2CCOCC2)c1,0.9%
17,CC(C)(C)NC(=O)NC(=O)CN1CCC(Cc2ccccc2)CC1,38.1% (active)
18,CCOC(=O)C(=O)N(Cc1ccccc1)c1ccccc1C(=O)Nc1cc(OC)ccc1OC,1.4%
19,NC(=O)c1ccc(CN2CCC(Cc3ccccc3)CC2)cc1,-0.37%
20,CCc1ccc(NC(=O)C(C)OC(=O)/C=C/c2cccc([N+](=O)[O-])c2)cc1 (stereo not drawn),21.5% (active)
21,O=C(c1ccccc1)c1ccc(-c2ccccc2C(=O)NC2CCCCN(Cc3ccc(Cl)cc3)C2=O)cc1 (stereo not drawn),-0.04%

row,Structure (SMILES),inhibition
1,Cc1ccc(NC(=O)c2cc(C)nn2-c2ccccc2)c(C)c1,-1.23%
2,CN(CCO)c1cccc2c1S(=O)(=O)N(Cc1cn(Cc3ccc(C(F)(F)F)cc3)nn1)Cc1ccccc1O2,1.05%
3,CCCn1c(NC(=O)C23CC4CC(CC(O)(C4)C2)C3)nc2ccccc21,21% (active)
4,COc1cc2[nH]c(=S)n(Cc3ccc(C)o3)c(=O)c2cc1OC,-2.92%
5,O=S(=O)(c1ccccc1)N1CCC(c2nc3ccccc3o2)CC1,-2.1%
6,O=C(CSc1nc2ccccc2n1Cc1ccccc1Cl)N/N=C\c1c[nH]c2ccccc12,-1.5%
7,CCOc1cc2[nH]c(=S)n(CCN3CCCCC3C)c(=O)c2cc1OCC (stereo not drawn),66% (active)
8,Cc1c(CC(=O)N2CCN(C(=O)C3COc4ccccc4O3)CC2)c(=O)oc2c(O)c(O)ccc12 (stereo not drawn),28.8% (active)
9,Nc1ccc2nc3c(=O)[nH]c(=S)[nH]c3nc2c1,29.6% (active)
10,COC(=O)[C@]12C[C@H](CC(=O)NCc3cccs3)C(=O)N(CCc3ccc(OC)c(OC)c3)C1=C[C@H](C(C)C)O[C@@H]2C1CC1,-0.69%
11,COc1ccc(Cn2cc(CN3[C@@H](CC(C)C)COc4cc(Br)ccc4S3(=O)=O)nn2)cc1,-1.35%
12,COC(=O)c1ccc2nc(-c3ccc(Cl)cc3)c(Cc3cccc(F)c3)n2c1,10.2%
13,COc1ccc(C(=O)OCCN2CCN(C3CN(Cc4cn(Cc5ccccc5F)nn4)S(=O)(=O)C3)CC2)cc1OC (stereo not drawn),16.4%
14,O=C(c1cccc(C(F)(F)F)c1)N1CC[C@H]2[C@H](CCCN2Cc2cc(F)cc(F)c2)C1,-0.64%
15,Cc1ccc(CSc2nnc(SCC(=O)NN=Cc3cc(Br)ccc3F)s2)cc1,-0.65%
16,Cc1nn(-c2ccccc2)c(Cl)c1/C=N/NC(=O)c1nn(C)cc1[N+](=O)[O-],23.8% (active)
17,CSc1ccc(C=Nn2c(-c3ccc(F)cc3)n[nH]c2=S)cc1,-0.35%
18,C=CCN1[C@@H](Cc2ccccc2)COc2cccc(N3CCSCC3)c2S1(=O)=O,-0.98%
19,COc1ccccc1NC(=O)C1CCCN1S(=O)(=O)c1ccc(Cl)cc1 (stereo not drawn),-0.35%
20,Cc1cc(C)cc(NC(=O)Cn2cnc3c(nnn3Cc3ccc(F)cc3)c2=O)c1,0.23%
